Inconclusive results are not listed. Entries that show only a call come without a potency. Calls of active or inactive are those of the source. Calls come from the whole dose curve; as a rule, active = well fitted inhibition curve with a large enough effect; inconclusive = small, poorly fitted or top-dose-only effect; inactive = no such curve, though single readings can be large or run the other way.
How the values were obtained:
[1] = tested on: Zika virus NS2B-NS3 protease (unlinked complex); experiment: Primary screen GU Rhodamine qHTS for Zika virus inhibitors: Unlinked NS2B-NS3 protease assay (AID 1347159); settings: Recombinant ZIKV NS2B-NS3 protease, Rhodamine110 substrate fluorescence; series mostly up to 107 µM; note: nearly all actives have a fitted effect of over 60% in size
In short: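 Compounds, tested up to 114 microM, were incubated for 15 minutes with 25 nM unlinked NS2B-NS3 protease at pH 8.0. Cleavage of 1.5 microM Rhodamine110 substrate was then followed by fluorescence for 15 minutes.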

[2] = tested on: Zika virus NS2B-NS3 protease (linked construct); experiment: Primary screen NINDS Rhodamine qHTS for Zika virus inhibitors (AID 1347160); settings: purified NS2B-NS3 protease, Rhodamine110 substrate fluorescence; series mostly up to 57.1 µM; note: nearly all actives have a fitted effect of over 55% in size
In short: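 Percent inhibition, normalized to uninhibited and enzyme-free controls, is fitted to a 4-parameter Hill equation. Fluorescence change comes from a 15-min cleavage of 1.5 microM bis-peptide Rhodamine110 substrate by 25 nM linked NS2B-NS3 at room temperature.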

Row | Compound | Potency [1] | Potency [2]
1 | CON(C)C(=O)N1N=C(c2cc(F)ccc2F)S[C@@]1(CCCN)c1ccccc1 | inactive | inactive
2 | C=CC1(C)C=C2C(=O)CC3C(C)(C)CCCC3(C(=O)O)C2(O)CC1 (stereo not given) | inactive | inactive
3 | CN(C)C/C=C/C(=O)Nc1ccc(C(=O)Nc2cccc(Nc3ncc(Cl)c(-c4c[nH]c5ccccc45)n3)c2)cc1 | inactive | inactive
4 | CC(=O)O[C@H]1[C@H](C)[C@@H](O)[C@H]2[C@@H]1C=C(C(=O)O)[C@H]1C[C@@H]3[C@H]([C@H]21)[C@H]1C(=O)O[C@@H]2CC[C@@]3(C)O[C@]1(O)[C@@H]2C | inactive | inactive
5 | CC(/C=C/C1(O)C(C)CC(O)CC1(C)C)OC1OC(CO)C(O)C(O)C1O (stereo not given) | inactive | inactive
6 | C=C1C(OC(C)=O)C(=O)C2C(C)(C)C(OC(C)=O)CCC2(C)C1CC(OC(C)=O)/C(C)=C/COC(C)=O (stereo not given) | inactive | inactive
7 | Cc1nc2c(-c3cnc(N)nc3)nc(N3CCOCC3)nc2n1C(C)C | inactive | inactive
8 | C=C1CC[C@@H]2[C@](C)(CO[C@@H]3O[C@H](CO)[C@@H](O)[C@H](O)[C@H]3O)CCC[C@@]2(C)[C@@H]1CCC1=CCOC1=O | inactive | inactive
9 | OC[C@H]1O[C@@H](OC(CCCCc2ccc(O)cc2)CCc2ccc(O)cc2)[C@H](O[C@@H]2OC[C@](O)(CO)[C@H]2O)[C@@H](O)[C@@H]1O (stereo not given in full) | inactive | inactive
10 | C[C@@]12C[C@]3(O)O[C@H](O1)[C@]1(COC(=O)c4ccccc4)[C@H]3C[C@@]12O[C@@H]1O[C@H](COC(=O)c2ccccc2)[C@@H](O)[C@H](O)[C@H]1O | inactive | inactive

Reference: PubChem BioAssay (NCATS)
